Assay results: PubChem BioAssay (EPA / NIEHS)
Calls of active or inactive are those of the source. How the source made its calls: active means hit-call score of the fitted dose curve at least 0.9, where 1 is the maximum; inactive means score below 0.9.

Test: APR_HepG2_MitoMembPot_72hr: Apredica 72-hour HepG2 Assay for Mitochondrial Membrane Potential (AID 2282917)
Details: imaging, actives raise or lower the signal
Method: APR_HepG2_72hr is a cell-based, multiplexed-readout assay that uses HepG2, a human liver cell line, with measurements taken at 72 hours after chemical dosing in a 384-well plate.APR_HepG2_MitoMembPot_72hr is one of 10 assay component(s) measured or calculated from the APR_HepG2_72hr assay. It is designed to make measurements of dye binding, a form of membrane potential reporter, as detected with fluorescence intensity signals by HCS Fluorescent Imaging technology.Data from the assay component APR_HepG2_MitoMembPot_72hr was analyzed into 1 assay endpoint. This assay endpoint, APR_HepG2_MitoMembPot_72hr, was analyzed with bidirectional fitting relative to DMSO as the negative control and baseline of activity. Using a type of membrane potential reporter, gain or loss-of-signal activity can be used to understand changes in the signaling. Furthermore, this assay endpoint can be referred to as a primary readout, because this assay has produced multiple assay endpoints where this one serves a signaling function. To generalize the intended target to other relatable targets, this assay endpoint is annotated to the cell morphology intended target family, where the subfamily is organelle conformation.
Cells were treated with dimethyl sulfoxide (DMSO) as a solvent control at a final concentration of 0.5% v/v or with compounds in DMSO with a resulting final DMSO concentration of 0.5% v/v. Compound treatment was done at concentrations of 0.39, 0.78, 1.56, 3.12, 6.24, 12.5, 25, 50, 100, and 200 uM in duplicate on each plate. Cells were treated with compounds for 1, 24, or 72 hr. Carbonyl […] m-chloro-phenylhydrazone (CCCP) and taxol were used as positive controls for mitochondrial function and cytoskeletal stability, respectively; DMSO served as the negative control for this experiment. Cells were fixed by the direct addition of 50 uL formaldehyde in Hank's Balanced Salt Solution (HBSS) to a final concentration of 3.7%. After incubation in the fixation medium for 30 min at room temperature (293-298 K), cells were rinsed twice with HBSS and treated with cell permeabilization buffer (16 uL of 0.5% Triton X-100) for 10 min at room temperature (293-298 K) before labeling. For mitochondrial membrane potential and mitochondrial measurements, pre-fixed cells were incubated with 50 uL of MitoTracker Red CMXRos (Invitrogen) at a concentration of 250 nM for 30 min before fixation. In the remaining cases, post-fixed cells were labeled by incubation with a multiplexed mixture of primary antibodies in HBSS for 60 min at room temperature (293-298 K) to detect immunoreactivity of c-Jun (1:500), phospho-histone H3 (1:100), phospho-histone H2A.x (1:200), p53 (1:400), alpha-tubulin (1:200) and Hoechst 33342 (2 ug/mL). Cells were labeled for multiplexed imaging on two separate plates: a) Hoechst 33342, MitoTracker Red, phospho-histone H3, and alpha-tubulin, and b) Hoechst 33342, phospho-histone H2A.x, and c-Jun. A final rinse with HBSS (50 uL) was performed before analysis. The primary and secondary antibodies for the proteins were phospho-histone H3 (rabbit anti-phospho-histone H3 and FITC-donkey anti-rabbit IgG), phospho-histone H2A.x (mouse anti-phospho-histone H2A.x and FITC-donkey anti-mouse IgG), c-Jun (rabbit anti-phospho-c-Jun and Cy3-donkey anti-rabbit IgG), p53 (sheep anti-p53 and Cy5-donkey anti-sheep IgG), alpha-tubulin (mouse anti-alpha-tubulin and Cy5-donkey anti-mouse IgG). These antibodies are available as the CellCiphr HepG2 assay kit (Millipore).Digital images of each well were captured using a Cellomics ArrayScan VTI (Thermo Scientific Cellomics) (0.8 NA objective, 0.63x optical coupler, and XF-93 filter set) at 20x magnification. The images were acquired using the autofocus feature of the ArrayScan instrument, which entails the following steps. First, the camera focuses on channel 1 (Hoechst 33342), where nuclei are identified. Second, a Z offset of 1 um is used for capturing mitochondria (MitoTracker Red). […]

Compound	outcome	AC50
CN(C)c1nc(=O)n(C2CCCCC2)c(=O)n1C	inactive	
CC(C)(c1ccccc1)c1ccc(O)cc1	inactive	
Cc1cccc([N+](=O)[O-])c1	inactive	
Oc1c(Cl)c(Cl)c(Cl)c(Cl)c1Cl	inactive	
C=CC(N)=O	inactive	
ClC(Cl)=C(c1ccc(Cl)cc1)c1ccc(Cl)cc1	inactive	
Cc1cc(-c2ccc(N)c(C)c2)ccc1N	inactive	
Cc1cc(O)ccc1Cl	inactive	
O=S(=O)(O)C(F)(F)C(F)(F)C(F)(F)C(F)(F)F	inactive	
CCC(C)(CC)c1cc(NC(=O)c2c(OC)cccc2OC)on1	inactive	
ClC1=C(Cl)[C@]2(Cl)[C@@H]3[C@@H]4C[C@@H]([C@H]5O[C@@H]45)[C@@H]3[C@@]1(Cl)C2(Cl)Cl	inactive	
Cc1ccccc1O	inactive	
c1cc2ccc3cccc4ccc(c1)c2c34	inactive	
O=NN(c1ccccc1)c1ccccc1		0.0668 µM (active)
Oc1ccc(Cl)cc1Cl	inactive	
Clc1ccc(Cl)cc1	inactive	
CCCCCCCCOC(=O)c1ccccc1C(=O)OCCCCCCCC	inactive	
CC(C)(O)C(=O)Nc1ccc([N+](=O)[O-])c(C(F)(F)F)c1		0.889 µM (active)
Cc1ccc(O)c(C)c1	inactive	
COc1ccc(O)c(C(C)(C)C)c1	inactive	

Compound	outcome	AC50
CCOP(=S)(OCC)SCSC(C)(C)C	inactive	
CCC(C)c1cc([N+](=O)[O-])cc([N+](=O)[O-])c1O (stereo not given)		111 µM (active)
Cc1cccc(C)c1N	inactive	
CCCCCCCCCc1ccc(O)cc1	inactive	
COS(=O)(=O)OC	inactive	
O=S(=O)(O)C(F)(F)C(F)(F)C(F)(F)C(F)(F)C(F)(F)C(F)(F)F	inactive	
c1ccc(-c2ccccc2)cc1	inactive	
Clc1ccc(C(c2ccccc2Cl)C(Cl)(Cl)Cl)cc1 (stereo not given)		56.3 µM (active)
CCCCCCCCCC[N+](C)(C)CCCCCCCCCC		41.2 µM (active)
CCOCCOC(C)=O	inactive	
O=C(O)C(F)(F)C(F)(F)C(F)(F)C(F)(F)C(F)(F)F	inactive	
CCNc1nc(NC(C)C)nc(SC)n1		59.6 µM (active)
CO/C=C(/C(=O)OC)c1ccccc1COc1cccc(C(F)(F)F)n1	inactive	
Oc1ccc(C(c2ccc(O)cc2)(C(F)(F)F)C(F)(F)F)cc1	inactive	
CC(C)C(=O)OCC(C)(C)C(OC(=O)C(C)C)C(C)C (stereo not given)	inactive	
Clc1ccc(C(Cl)(Cl)Cl)cc1	inactive	
CCSC(=O)N(CC)C1CCCCC1	inactive	
CN(C)CCO	inactive	
C[C@]12CCC(=O)C=C1CC[C@@H]1[C@@H]2CC[C@]2(C)C(=O)CC[C@@H]12	inactive	
N#Cc1ccc(N(CC(N)=O)CC(F)(F)F)cc1C(F)(F)F	inactive	
